Experimental findings from PubChem BioAssay are described below.

Each structure is given as a SMILES string. Active and inactive are the calls of the source.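 Rule for the calls: active = viability loss from added drug above about 55%, and viability with drug at most 40%, in both replicates (limit read from the data, passing the limit was not always enough); inconclusive = both conditions met in only one replicate; inactive = neither replicate meets both conditions.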

What is called viability is a read-out of living cells in per cent, often relative to untreated cells.

The nature of one assay: reversal of MRP1-mediated doxorubicin resistance, pilot screen, H69AR cells, doxorubicin co-treatment (AID 601). Particulars: H69AR cells + 2 uM doxorubicin, CellTiter-Glo, 72 h; at 10 µM; stronger effect = higher value. Background: In ATP-based viability assays light output follows the ATP content of the culture.
Turning to `COCCOC(=O)C1=C(C)Nc2ncnn2C1c1ccc(F)cc1` (stereo not given), the differential viability (reversal) is 3.85% (inactive).
As to `CCC(=O)N[C@@H]1CC(C(C)(C)NC(=O)CC)CC=C1C` (stereo not given in full), the differential viability (reversal) is -1% (inactive).
Consider `O=C(CCCCCN1C(=O)CCC1=O)NCc1ccccc1`, for which the differential viability (reversal) is 13.5% (inactive).
Still for that read-out and setting: as for `O=C(Cn1ccc2ccccc2c1=O)NCCC(=O)NC1CCN(Cc2ccccc2)CC1`, the figure is 17.5% (inactive); as for `Cc1ccc(C)c(N2CCN(C(=O)CCCn3c(=S)[nH]c4cc5c(cc4c3=O)OCO5)CC2)c1`, 4.74% (inactive); as for `COC(=O)C1C(=O)c2c([nH]c(C(=O)OCCOC(C)C)c2C)CC1C` (stereo not given), 7.92% (inactive).
In the case of `CCOC(=O)c1c(C)[nH]c(C)c1C(=O)COc1ccc(NC(=O)c2ccco2)cc1`, the differential viability (reversal) was -6.89% (inactive).
In the case of `CN1CCCN(C(=O)c2cc(=O)[nH]c3ccccc23)c2nc3ccccc3nc21`, the differential viability (reversal) was 0.575% (inactive).
Still for that read-out and setting: as for `O=C(Nc1cccnc1)c1ccc2c(c1)C(=O)N(Cc1cccnc1)C2=O`, the figure is 7.77% (inactive).
As to `CCCCn1c(SCC(=O)Nc2cc(C)on2)nnc1-c1cccnc1`, the differential viability (reversal) is -2.12% (inactive).
With `Nc1nc(-c2ccccc2Br)cs1`, the differential viability (reversal) was 9.75% (inactive).
Consider `CCOc1ccc(NC(=O)CN(C)S(=O)(=O)c2cccs2)cc1`, for which the differential viability (reversal) is 6.1% (inactive).
Consider `Cc1sc(NC(=O)CSc2nc(N)n(CC(=O)c3ccccc3)n2)c(C#N)c1C`, for which the differential viability (reversal) is -0.79% (inactive).
On to `CCOC(=O)C1=C(C)Nc2ncnn2C1c1cc(OC)ccc1OC` (stereo not given), for which the differential viability (reversal) was 0.51% (inactive).
Same read-out and setting: as for `O=S(=O)(NCc1ccccc1)c1ccc2c(c1)OCCO2`, the figure is -7.4% (inactive); as for `CC1(C)Cc2c(sc3c2C2=NCCN2C=N3)CO1`, 1.75% (inactive); as for `Cc1ccccc1CN1CCN(CC(=O)NCc2ccccc2)C1=O`, 6.96% (inactive).
On to `Cc1nc2ccccc2cc1C(=O)NCc1ccco1`, for which the differential viability (reversal) is 8.23% (inactive).
Take `O=C(NCc1cccnc1)C1c2ccccc2C(=O)N1Cc1ccco1` (stereo not given): the differential viability (reversal) was 11.6% (inactive).
As to `CC(C(=O)N1CCc2ccccc21)N1CCc2ccccc2C1` (stereo not given), the differential viability (reversal) was -10.2% (inactive).
Turning to `Cc1ccc2cc(C#N)c(NCCCNC(=O)C3CCCO3)nc2c1` (stereo not given), the differential viability (reversal) was 12.6% (inactive).
For the compound `Nn1c(SCC(=O)Nc2ccc3c(c2)OCO3)nnc1C1CC1`, the differential viability (reversal) is 2% (inactive).
For `COc1ccc(C2C(C(=O)c3sc(C)nc3C)=C(O)C(=O)N2CCN2CCOCC2)cc1` (stereo not given), the differential viability (reversal) is 5.41% (inactive).
Turning to `O=C(O)c1cccc(CN2C(=O)SC(Nc3ccccc3)C2=O)c1` (stereo not given), the differential viability (reversal) is 8.78% (inactive).
`Nc1c(S(=O)(=O)c2cccs2)c2nc3ccccc3nc2n1CC1CCCO1` (stereo not given): the differential viability (reversal) is 4.9% (inactive).
With `O=C(Nc1ccc(OC(=O)c2ccco2)cc1)c1ccco1`, the differential viability (reversal) was -10.4% (inactive).
The same measure, in the same setting: as for `COC(=O)Cn1cnc2c(nnn2-c2ccc(C)cc2)c1=O`, the figure is 7% (inactive).
For the compound `O=C(Nc1nc2c(s1)CCc1ccccc1-2)c1cccs1`, the differential viability (reversal) is -4.96% (inactive).
Regarding `Cc1cccc(OCCCc2c(C)n[nH]c2C)c1`, the differential viability (reversal) is 20.4% (inactive).
Regarding `O=C(CN1CCC(NC(=O)c2ccc(F)cc2)CC1)NCc1ccccc1F`, the differential viability (reversal) is 3.44% (inactive).
`CCCCc1ccc(NC(=O)c2c(C)noc2C)cc1`: the differential viability (reversal) is 0.065% (inactive).
Take `CC1=Nn2c(nnc2-c2ccccn2)SC1`: the differential viability (reversal) was 11.3% (inactive).
`O=c1oc2ccccc2n1CCn1c2ccccc2c2nc3ccccc3nc21`: the differential viability (reversal) was -3.67% (inactive).
Still for that read-out and setting: as for `COc1ccc(N2CCN(C(c3cccs3)c3nnnn3C3CCCC3)CC2)cc1` (stereo not given), the figure is -17.6% (inactive); as for `CCc1ccc2c(CN(CC)Cc3nc4ccccc4c(=O)[nH]3)cc(=O)oc2c1`, 36.3% (inactive); as for `COc1ccc(OC)c(N(CC(=O)N2CCN(c3cc(Cl)ccc3C)CC2)S(C)(=O)=O)c1`, 3.83% (inactive).
For `COC(=O)c1ccc(COc2ncnc3c(Cl)cc(Cl)cc23)o1`, the differential viability (reversal) was 18.5% (inactive).
Still for that read-out and setting: as for `O=C1CC(c2cccc(Cl)c2)Cc2nc(N3CCN(c4ccccc4)CC3)ncc21` (stereo not given), the figure is -0.02% (inactive).
With `COc1ccccc1Oc1coc2c(CN3CCN(C)CC3)c(O)ccc2c1=O`, the differential viability (reversal) is 14.9% (inactive).
In the case of `CCOC(=O)Nc1ccc2c(CN3C(=O)NC4(CCCC4)C3=O)cc(=O)oc2c1`, the differential viability (reversal) is -1.09% (inactive).

The same assay, now with this note: H69AR cells + 2 uM doxorubicin, CellTiter-Glo, 72 h; measured here: viability with 2 uM doxorubicin; at 10 µM; stronger effect = lower value.
`COCCOC(=O)C1=C(C)Nc2ncnn2C1c1ccc(F)cc1` (stereo not given): the viability is 82%.
On to `CCC(=O)N[C@@H]1CC(C(C)(C)NC(=O)CC)CC=C1C` (stereo not given in full), for which the viability was 87.4%.
Same read-out and setting: as for `O=C(CCCCCN1C(=O)CCC1=O)NCc1ccccc1`, the figure is 84.7%; as for `O=C(Cn1ccc2ccccc2c1=O)NCCC(=O)NC1CCN(Cc2ccccc2)CC1`, 82.8%; as for `Cc1ccc(C)c(N2CCN(C(=O)CCCn3c(=S)[nH]c4cc5c(cc4c3=O)OCO5)CC2)c1`, 89.2%.
Turning to `COC(=O)C1C(=O)c2c([nH]c(C(=O)OCCOC(C)C)c2C)CC1C` (stereo not given), the viability was determined as 91.6%.
Turning to `CCOC(=O)c1c(C)[nH]c(C)c1C(=O)COc1ccc(NC(=O)c2ccco2)cc1`, the viability turned out to be 93.8%.
Regarding `CN1CCCN(C(=O)c2cc(=O)[nH]c3ccccc23)c2nc3ccccc3nc21`, the viability is 79.3%.
For the compound `O=C(Nc1cccnc1)c1ccc2c(c1)C(=O)N(Cc1cccnc1)C2=O`, the viability amounted to 94.7%.
`CCCCn1c(SCC(=O)Nc2cc(C)on2)nnc1-c1cccnc1`: the viability came out at 106%.
Same read-out and setting: as for `Nc1nc(-c2ccccc2Br)cs1`, the figure is 81.8%; as for `CCOc1ccc(NC(=O)CN(C)S(=O)(=O)c2cccs2)cc1`, 87.8%.
Turning to `Cc1sc(NC(=O)CSc2nc(N)n(CC(=O)c3ccccc3)n2)c(C#N)c1C`, the viability was 91.2%.
Consider `CCOC(=O)C1=C(C)Nc2ncnn2C1c1cc(OC)ccc1OC` (stereo not given), for which the viability is 81.3%.
On the same count and under the same terms, as for `O=S(=O)(NCc1ccccc1)c1ccc2c(c1)OCCO2`, the figure is 84.2%.
Consider `CC1(C)Cc2c(sc3c2C2=NCCN2C=N3)CO1`, for which the viability stood at 89.2%.
Same read-out and setting: as for `Cc1ccccc1CN1CCN(CC(=O)NCc2ccccc2)C1=O`, the figure is 83%.
Regarding `Cc1nc2ccccc2cc1C(=O)NCc1ccco1`, the viability is 85.1%.
For the compound `O=C(NCc1cccnc1)C1c2ccccc2C(=O)N1Cc1ccco1` (stereo not given), the viability was 81.3%.
Consider `CC(C(=O)N1CCc2ccccc21)N1CCc2ccccc2C1` (stereo not given), for which the viability was 102%.
Take `Cc1ccc2cc(C#N)c(NCCCNC(=O)C3CCCO3)nc2c1` (stereo not given): the viability stood at 86.4%.
As for `Nn1c(SCC(=O)Nc2ccc3c(c2)OCO3)nnc1C1CC1`, the viability was 92.2%.
On the same count and under the same terms, as for `COc1ccc(C2C(C(=O)c3sc(C)nc3C)=C(O)C(=O)N2CCN2CCOCC2)cc1` (stereo not given), the figure is 96.3%; as for `O=C(O)c1cccc(CN2C(=O)SC(Nc3ccccc3)C2=O)c1` (stereo not given), 94%.
Same read-out and setting: as for `Nc1c(S(=O)(=O)c2cccs2)c2nc3ccccc3nc2n1CC1CCCO1` (stereo not given), the figure is 81%.
For `O=C(Nc1ccc(OC(=O)c2ccco2)cc1)c1ccco1`, the viability was 95.7%.
As to `COC(=O)Cn1cnc2c(nnn2-c2ccc(C)cc2)c1=O`, the viability was 87.7%.
Still for that read-out and setting: as for `O=C(Nc1nc2c(s1)CCc1ccccc1-2)c1cccs1`, the figure is 87.9%; as for `Cc1cccc(OCCCc2c(C)n[nH]c2C)c1`, 78.4%.
For the compound `O=C(CN1CCC(NC(=O)c2ccc(F)cc2)CC1)NCc1ccccc1F`, the viability was 100%.
As to `CCCCc1ccc(NC(=O)c2c(C)noc2C)cc1`, the viability was 89.3%.
On to `CC1=Nn2c(nnc2-c2ccccn2)SC1`, for which the viability is 88.2%.
As for `O=c1oc2ccccc2n1CCn1c2ccccc2c2nc3ccccc3nc21`, the viability was 37.8%.
As for `COc1ccc(N2CCN(C(c3cccs3)c3nnnn3C3CCCC3)CC2)cc1` (stereo not given), the viability was 87.5%.
Same read-out and setting: as for `CCc1ccc2c(CN(CC)Cc3nc4ccccc4c(=O)[nH]3)cc(=O)oc2c1`, the figure is 31.7%; as for `COc1ccc(OC)c(N(CC(=O)N2CCN(c3cc(Cl)ccc3C)CC2)S(C)(=O)=O)c1`, 72%.
In the case of `COC(=O)c1ccc(COc2ncnc3c(Cl)cc(Cl)cc23)o1`, the viability was 67.4%.
Still for that read-out and setting: as for `O=C1CC(c2cccc(Cl)c2)Cc2nc(N3CCN(c4ccccc4)CC3)ncc21` (stereo not given), the figure is 91.3%; as for `COc1ccccc1Oc1coc2c(CN3CCN(C)CC3)c(O)ccc2c1=O`, 84.7%.
Consider `CCOC(=O)Nc1ccc2c(CN3C(=O)NC4(CCCC4)C3=O)cc(=O)oc2c1`, for which the viability turned out to be 89.4%.
